# In PubChem BioAssay (NCATS):
# Results filed as inconclusive are left out. A call without a number means that no potency is given here. For some of these results: Results with a measured potency or affinity are listed apart. Activity calls are given as the source filed them.
# Legend:
# [1] = Ebola virus entry assay, reporter ratio channel; AC50: Channel type: primary unless noted; outcome: Channel type: primary unless noted
# [2] = Ebola virus entry assay, blue channel (ratio component)
# [3] = Ebola virus entry cell assay, ratio channel
# [4] = Ebola virus entry reporter assay, green channel fluorescence
# [5] = Immunotoxin (HA22) sensitization/mitigation study. Vehicle arm (PBS) (AID 1159510); note: potency is the fitted concentration of half-maximal effect
# [6] = High-throughput drug toxicity screening in the BPDCN cell line Gen2.2 (AID 1224824); conditions: Gen2.2 BPDCN cells; at 45.8 µM (top of the series) unless noted;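 note: cells exposed to compounds for 48 h before reading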
# Procedure, shortened: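 Seed 500 exponentially growing Gen2.2 cells/well; add compounds by pin tool; incubate 48 h, 37 °C, 5% CO2; add CellTiter-Glo, 15 min RT; read luminescence. % activity vs DMSO (100%) and bortezomib (0%).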
# [7] = High-throughput drug toxicity screening in the BPDCN cell line Cal-1 (AID 1224825); conditions: Cal-1 BPDCN cell viability, qHTS; at 45.8 µM (top of the series) unless noted
# Procedure, shortened: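 Cal-1 cells, 500 per well in phenol-red-free RPMI with 10% FBS, exposed to compounds for 48 hours at 37C, 5% CO2. Viability read by CellTiter-Glo luminescence; percent activity normalized to DMSO (100%) and 9.2 uM bortezomib final (0%).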
# [8] = qHTS assay for measurement of the activity of small molecule inhibitors on Zika virus induced Caspase-3 activity in human iPSC derived neural progenitor cells (hNPCs) (AID 1224857; active = well fitted curve in the direction sought with a large enough effect; an effect the other way counts as inactive or inconclusive; note: nearly all actives have a fitted effect of over 65% in size)
# Procedure, shortened: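 Percent inhibition of virus-induced caspase-3/7 luminescence (Caspase-Glo), scaled between uninfected cells and Zika-infected cells. hNPCs received compound 1 hr before ZIKV at 2 FFU/cell, with 6 hours infection at 37 C.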
# [9] = qHTS assay for measurement of the activity of small molecule inhibitors on Zika virus induced Caspase-3 activity in human astrocytoma cells (AID 1224859; active = well fitted curve in the direction sought with a large enough effect; an effect the other way counts as inactive or inconclusive)
# Procedure, shortened: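 Luminescent caspase-3/7 read-out (30 min reagent, room temperature) in human SNB-19 cells infected 6 h with ZIKV (2 FFU/cell) after 1 h compound pre-incubation; Data were normalised to uninfected and infected wells.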
# [10] = qHTS Screen of the MIPE 4.0 Collection Against Ewings Sarcoma (RDES) (AID 1259252; active = well fitted curve in the direction sought with a large enough effect; an effect the other way counts as inactive or inconclusive; note: nearly all actives have a fitted effect of over 35% in size)
# Procedure, shortened: (§1)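 Viability screen: 48 h incubation at 37C, 95% humidity, 5% CO2 with serially titrated compound, followed by CellTiter-Glo readout.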
# [11] = qHTS Screen of the MIPE 4.0 Collection Against Ewings Sarcoma (TC71) (AID 1259253; active = well fitted curve in the direction sought with a large enough effect; an effect the other way counts as inactive or inconclusive; note: nearly all actives have a fitted effect of over 40% in size)
# Procedure, shortened: as §1
# [12] = qHTS Screen of the MIPE 4.0 Collection Against Ewings Sarcoma (EW8) (AID 1259255; active = well fitted curve in the direction sought with a large enough effect; an effect the other way counts as inactive or inconclusive; note: nearly all actives have a fitted effect of over 35% in size)
# Procedure, shortened: as §1
# [13] = qHTS Screen of the MIPE 4.0 Collection Against Ewings Sarcoma (TC32) (AID 1259256; active = well fitted curve in the direction sought with a large enough effect; an effect the other way counts as inactive or inconclusive; note: nearly all actives have a fitted effect of over 45% in size; note: potency is the fitted concentration of half-maximal effect)
# Procedure, shortened: as §1
# [14] = qHTS assay to identify small molecule inhibitors of chordoma cells - UCH-1 (AID 1259355; active = well fitted curve in the direction sought with a large enough effect; an effect the other way counts as inactive or inconclusive; note: nearly all actives have a fitted effect of over 55% in size)
# Procedure, shortened: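 Cells (800/well) were seeded and left overnight at 37 C, 5% CO2, then treated with drugs at 15 concentrations plus a combination mix of auranofin, camptothecin, doxorubicin, rubitecan and topotecan. Viability after 48hr was read by CellTiter-Glo luminescence.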
# [15] = qHTS assay to identify small molecule inhibitors of chordoma cells - UCH-2 (AID 1259356; active = well fitted curve in the direction sought with a large enough effect; an effect the other way counts as inactive or inconclusive)
# [16] = Immunotoxin (SS1P) sensitization/mitigation study. Vehicle arm (DMEM) (AID 1159513); note: potency is the fitted concentration of half-maximal effect
smiles,measurement,setting,value
NC(N)=Nc1nc(CSCC/C(N)=N/S(N)(=O)=O)cs1,outcome,[1],inactive
same,outcome,[2],inactive
same,outcome,[3],inactive
CN=C(NC#N)NCCSCc1nc[nH]c1C,outcome,[1],inactive
same,outcome,[2],inactive
same,outcome,[3],inactive
CCN(CC)C(=O)/C(C#N)=C/c1cc(O)c(O)c([N+](=O)[O-])c1,outcome,[1],inactive
same,outcome,[2],inactive
same,outcome,[4],inactive
same,outcome,[3],inactive
O=C1CN(/N=C/c2ccc([N+](=O)[O-])o2)C(=O)N1,outcome,[1],inactive
same,outcome,[2],inactive
same,outcome,[3],inactive
NCC[C@H](O)C(=O)N[C@@H]1C[C@H](N)[C@@H](O[C@H]2O[C@H](CN)[C@@H](O)[C@H](O)[C@@H]2O)[C@H](O)[C@@H]1O[C@H]1O[C@H](CO)[C@@H](O)[C@H](N)[C@@H]1O,outcome,[1],inactive
same,outcome,[2],inactive
same,outcome,[4],inactive
same,outcome,[3],inactive
Nc1nc2ccc(OC(F)(F)F)cc2s1,outcome,[1],inactive
same,outcome,[2],inactive
same,outcome,[4],inactive
same,outcome,[3],inactive
same,Potency,[5],23.5 µM (active)
CN1[C@@H]2CC[C@H]1CC(OC(c1ccccc1)c1ccccc1)C2 (stereo not given in full),outcome,[1],inactive [Channel type: confirmation]
same,outcome,[2],inactive
same,AC50,[3],3.55 µM (active)
CN1C(=O)COc2c(C(=O)NC3CN4CCC3CC4)cc(Cl)cc21 (stereo not given),outcome,[1],inactive
same,outcome,[2],inactive
same,"cell viability, % of control (lower = more cytotoxic)",[6],212%
same,viability (% of control),[7],120%
same,outcome,[8],inactive
same,outcome,[9],inactive
same,Potency,[10],inactive
same,Potency,[11],inactive
same,outcome,[12],inactive
same,Potency,[13],inactive
same,outcome,[14],inactive
same,outcome,[15],inactive
COc1cc2c(Nc3ccc(Br)cc3F)ncnc2cc1OCC1CCN(C)CC1,outcome,[1],inactive
same,outcome,[2],inactive
same,Potency,[5],20.9 µM (active)
COc1cc(OC)c(OC)cc1C=O,outcome,[1],inactive
same,outcome,[2],inactive
same,"cell viability, % of control (lower = more cytotoxic)",[6],98.9%
same,viability (% of control),[7],98.8%
same,outcome,[8],inactive
same,outcome,[9],inactive
C[C@@H]1O[C@@H](O[C@H]2CC[C@@]3(C)[C@H](CC[C@@H]4[C@H]3C[C@@H](O)[C@]3(C)[C@@H](C5=CC(=O)OC5)CC[C@]43O)C2)C[C@H](O)[C@@H]1O[C@H]1C[C@H](O)[C@H](O[C@H]2C[C@H](O)[C@@H](O)[C@@H](C)O2)[C@H](C)O1 (stereo in doubt),outcome,[1],inactive [Channel type: confirmation]
same,outcome,[2],inactive
same,AC50,[3],0.794 µM (active)
CN1C(CSCC(F)(F)F)Nc2cc(Cl)c(S(N)(=O)=O)cc2S1(=O)=O (stereo not given),outcome,[1],inactive
same,outcome,[2],inactive
same,outcome,[3],inactive
O=C(O)/C=C\C(=O)O,outcome,[1],inactive
same,outcome,[2],inactive
same,outcome,[8],inactive
CCN1CC(CCN2CCOCC2)C(c2ccccc2)(c2ccccc2)C1=O (stereo not given),outcome,[1],inactive
same,outcome,[2],inactive
same,outcome,[3],inactive
NC(=O)CC[C@@H]1NC(=O)[C@H](Cc2ccccc2)NC(=O)[C@H](Cc2ccc(O)cc2)NC(=O)CCSSC[C@@H](C(=O)N2CCC[C@H]2C(=O)N[C@@H](CCCN=C(N)N)C(=O)NCC(N)=O)NC(=O)[C@H](CC(N)=O)NC1=O,outcome,[1],inactive
same,outcome,[2],inactive
same,outcome,[3],inactive
CCC(CC)(CNC(=O)CCCO)c1cccc(OC)c1,outcome,[1],inactive
same,outcome,[2],inactive
same,outcome,[8],inactive
same,outcome,[9],inactive
CNNCc1ccc(C(=O)NC(C)C)cc1,outcome,[1],inactive
same,outcome,[2],inactive
same,outcome,[3],inactive
C=CCN1C[C@H](C(=O)N(CCCN(C)C)C(=O)NCC)C[C@@H]2c3cccc4[nH]cc(c34)C[C@H]21,outcome,[1],inactive
same,outcome,[2],inactive
same,AC50,[3],15.8 µM (active)
CCC1(c2ccc(N)cc2)CCC(=O)NC1=O (stereo not given),outcome,[1],inactive
same,outcome,[2],inactive
same,"cell viability, % of control (lower = more cytotoxic)",[6],153%
same,viability (% of control),[7],111%
same,outcome,[8],inactive
same,outcome,[9],inactive
same,Potency,[10],inactive
same,Potency,[11],inactive
same,outcome,[12],inactive
same,Potency,[13],inactive
same,outcome,[14],inactive
same,outcome,[15],inactive
O=c1[nH]c(=O)n([C@H]2C[C@H](O)[C@@H](CO)O2)cc1F,outcome,[1],inactive
same,outcome,[2],inactive
same,outcome,[3],inactive
Cc1nnc(C(C)C)n1C1C[C@H]2CC[C@@H](C1)N2CC[C@H](NC(=O)C1CCC(F)(F)CC1)c1ccccc1 (stereo not given in full),outcome,[1],inactive [Channel type: confirmation]
same,outcome,[2],inactive
same,outcome,[3],inactive
C[C@]12CC[C@H]3[C@@H](CC[C@@]45O[C@H]4C(O)=C(C#N)C[C@]35C)[C@H]1CC[C@H]2O,outcome,[1],inactive
same,outcome,[2],inactive
same,"cell viability, % of control (lower = more cytotoxic)",[6],28.9%
same,viability (% of control),[7],51.6%
same,outcome,[8],inactive
same,outcome,[9],inactive
same,Potency,[13],20.9 µM (active)
C=CCC1([C@H](C)CCC)C(=O)NC(=O)NC1=O,outcome,[1],inactive
same,outcome,[2],inactive
same,outcome,[3],inactive
same,outcome,[8],inactive
same,outcome,[9],inactive
CCn1cc(C(=O)O)c(=O)c2cc(F)c(N3CCNC(C)C3)c(F)c21 (stereo not given),outcome,[1],inactive
same,outcome,[2],inactive
same,outcome,[3],inactive
Cn1nnc2c(C(N)=O)ncn2c1=O,outcome,[1],inactive
same,outcome,[2],inactive
same,outcome,[3],inactive
C[C@]12CC[C@H]3[C@@H](CCC4=CC(=O)CC[C@@H]43)[C@@H]1CC[C@@H]2OC(=O)CCC1CCCCC1,outcome,[1],inactive
same,outcome,[2],inactive
same,outcome,[8],inactive
same,outcome,[9],inactive
CO[C@H]1C[C@@H]2CC[C@@H](C)[C@@](O)(O2)C(=O)C(=O)N2CCCC[C@@H]2C(=O)O[C@H]([C@H](C)C[C@@H]2CC[C@H](OCCO)[C@H](OC)C2)CC(=O)[C@H](C)C=C(C)[C@@H](O)[C@@H](OC)C(=O)[C@H](C)C[C@H](C)C=CC=CC=C1C,outcome,[1],inactive [Channel type: confirmation]
same,outcome,[2],inactive
same,AC50,[3],14.1 µM (active)
same,Potency,[16],23.5 µM (active)
CNCCCC12CCC(c3ccccc31)c1ccccc12,outcome,[1],inactive [Channel type: confirmation]
same,outcome,[2],inactive
same,AC50,[3],3.16 µM (active)
COc1cccc2c1C(=O)c1c(O)c3c(c(O)c1C2=O)C[C@@](O)(C(C)=O)C[C@H]3O[C@H]1C[C@H](N)[C@H](O)[C@H](C)O1,outcome,[1],inactive [Channel type: confirmation]
same,outcome,[2],inactive
same,AC50,[3],5.62 µM (active)
CN1C(=O)CCS(=O)(=O)C1c1ccc(Cl)cc1 (stereo not given),outcome,[1],inactive
same,outcome,[2],inactive
same,"cell viability, % of control (lower = more cytotoxic)",[6],143%
same,viability (% of control),[7],112%
same,outcome,[8],inactive
same,outcome,[9],inactive
same,outcome,[12],inactive
same,outcome,[14],inactive
same,outcome,[15],inactive
